Source: PubChem BioAssay (National Center for Advancing Translational Sciences (NCATS))
AmpC inh no detg: qHTS Inhibitors of AmpC Beta-Lactamase (assay without detergent) | P00811 | AmpC nitrocefin hydrolysis, absorbance 480 nm, 0.0001% Triton | Potency, µM (series often up to 57.1 µM), without a hit: top-dose activity change, negative = inhibition, hits mostly inhibitors | 330,000 tested, 0.52% active | AID 485341, 2010;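 also: plate controls were no compound for no effect and no enzyme for full effect; nearly all actives have a fitted effect of over 20% in size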
Target sequence (P00811 whole entry, looked up): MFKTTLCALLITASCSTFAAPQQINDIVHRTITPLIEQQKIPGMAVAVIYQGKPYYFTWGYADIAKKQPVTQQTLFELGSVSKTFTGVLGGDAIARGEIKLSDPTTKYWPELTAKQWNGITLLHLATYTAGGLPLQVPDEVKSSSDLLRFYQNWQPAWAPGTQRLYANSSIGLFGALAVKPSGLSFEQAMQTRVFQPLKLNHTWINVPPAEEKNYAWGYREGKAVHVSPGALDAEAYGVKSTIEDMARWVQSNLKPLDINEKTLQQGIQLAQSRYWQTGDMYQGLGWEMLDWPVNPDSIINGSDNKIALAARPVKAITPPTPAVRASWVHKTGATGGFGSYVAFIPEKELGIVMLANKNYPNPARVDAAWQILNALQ
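20 mM phosphate pH 7.0 + 0.01% (detergent screen) or 0.0001% Triton X-100; 5.3 nM AmpC reagent; cpd preinc 15 min RT; nitrocefin (800 uM stock) to start; A480 q20 s × 4 min; Activity was normalised to no-enzyme and no-compound control wells.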
Pf growth 96h: Primary qHTS for delayed death inhibitors of the malarial parasite plastid, 96 hour incubation; P. falciparum luciferase reporter growth, 96 h; Potency, µM (doses to about 28.7 µM), without a hit: at the top dose activity change, negative = inhibition, actives largely listed as inhibitors; 320,000 tested, 6.9% active; AID 504834, 2011
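Two parasite generations (96 h, 37 C, 5% CO2) of compound exposure in infected erythrocytes (0.05% parasitemia, 2% hematocrit). Luciferase-reporter P. falciparum; decreased luminescence indicates inhibited growth, aimed at apicoplast-acting delayed death.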
Pf growth 48h: Primary qHTS for delayed death inhibitors of the malarial parasite plastid, 48 hour incubation; P. falciparum luciferase growth in erythrocytes, 48 h; Potency, µM (series often up to 28.7 µM), for the others: top-dose activity change, negative = inhibition, hits mostly inhibitors; 310,000 tested, 5.9% active
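Parasite viability was followed by luminescence of a genomically integrated firefly luciferase. Cultures held 0.1% parasitemia at 2% hematocrit (final), incubated under 5% CO2 at 37 C.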
AMA1-RON2 inh: qHTS for Inhibitors of AMA1-RON; Towards Development of Antimalarial Drug Lead: Primary Screen. Plasmodium falciparum AMA1 (3D7) - RON2 peptide interaction. AlphaScreen AMA1-biotinylated RON2 peptide binding. Potency, µM (top dose mostly 58.2 µM), for the others: at the highest dose activity change, negative = inhibition, actives largely listed as inhibitors. 360,000 tested, 0.2% active. AID 720542, 2013;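 also: 0% = vehicle wells and -100% = peptide control; nearly all actives have a fitted effect of over 45% in size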
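AMA1 (3D7) with his tag at 25 nM final met compounds first, then biotinylated RON2 peptide at 25 nM; detection used donor plus acceptor beads, 10 µg/mL apiece, read by AlphaScreen after 30 min at room temperature.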
HCV inhibitor: qHTS Assay for Inhibitors of Hepatitis C Virus (HCV). Huh7.5.1 HCVcc-Cre infection, luciferase reporter, 44 h. AID 651820, 2012. Potency, µM (doses to about 41.8 µM), for inactives: top-dose activity change, negative = inhibition, hits mostly inhibitors. 340,000 tested, 3.4% active
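Antiviral activity was scored by luciferase reporter output from cells infected with HCVcc-Cre (~0.5 moi) in presence of compound, 44 h infection period, cells seeded 1,000/well 4 h prior.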
AmpC detergent: qHTS Inhibitors of AmpC Beta-Lactamase (assay with detergent); AmpC hydrolysis of nitrocefin, absorbance 480 nm, 0.01% Triton; Potency, µM (doses to about 114 µM), inactives show at the highest dose activity change, negative = inhibition, most hits filed as inhibitors; 370,000 tested, 0.041% active;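 also: 0% = no-compound wells and -100% = no-enzyme wells; nearly all actives have a fitted effect of over 25% in size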
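20 mM phosphate pH 7.0 + 0.01% (detergent screen) or 0.0001% Triton X-100; 5.3 nM AmpC reagent; cpd preinc 15 min RT; nitrocefin (800 uM stock) to start; A480 q20 s × 4 min; Activity was normalised to no-enzyme and no-compound control wells.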
* hit, by the source's call; u = inconclusive; x = not tested or not shown; [ ] = remark or other dose. Shown are actives, neighbours in structure and some others; about 11% of the full set was active somewhere. Calls follow the shape of the dose curve; as a rule, active = well fitted curve in the direction sought with a large enough effect; inconclusive = small, poorly fitted or top-dose-only effect, or another doubt; inactive = no such curve, though single readings can be large; an effect the other way counts as inactive or inconclusive. Unless noted, % is scaled to controls: 0 for no effect and ±100 for the full control effect; potency is read from the fitted curve at half-maximal effect.

SMILES | AmpC inh no detg | Pf growth 96h | Pf growth 48h | AMA1-RON2 inh | HCV inhibitor | AmpC detergent
Cc1cc(C(=O)COC(=O)Cn2cnc3c2c(=O)n(C)c(=O)n3C)c(C)n1C | 0% | 34% | 2% | -20% | 7% | 2%
Cc1cc(C)nc(SCCC(=O)Nc2ccc(F)cc2)n1 | -9% | 4% | u | -25% | 32% | 1%
Cc1ccc(-n2nnnc2SCC(=O)Nc2cccc(NC(=O)c3ccco3)c2)cc1C | -43% | -14% | -15% | -1% | 7.9µM* | 1%
COC(=O)c1cccc(C23CC4(C2)[C@H](CN(Cc2cccnc2)[C@@H]4c2ccccc2)C3c2ccccc2)c1 (some centres undefined) | 122% | 5.9µM* | 12µM* | 13% | u | -8%
O=C(NCc1ccc(Cl)cc1)c1cnc2sc(N3CCCC3)nn2c1=O | x | x | x | x | x | 13%
CC[C@H](C)[C@@H](C(=O)NCCCCCCCCCCC(=O)N1CCN(C(=O)OC(C)(C)C)CC1)n1cc(CCCCN=C(NC(=O)OC(C)(C)C)NC(=O)OC(C)(C)C)nn1 | 253% | 1.9µM* | 1.2µM* | x | 15% | 5%
O=C(Nc1ccccc1N1CCN(C(=O)c2ccc(Cl)cc2)CC1)c1cc(Br)ccc1Cl | -21% | 4.7µM* | 6.6µM* | -3% | -25% | u
OC1CCCN(CC(O)COC(c2ccc(F)cc2)c2ccc(F)cc2)C1 (centres undefined) | 19% | 2.1µM* | 2.6µM* | -21% | u | 4%
CCOC(=O)[C@@H]1[C@H]2COc3ccccc3[C@@H]2N2C(=O)N(c3ccc(Cl)cc3)C(=O)[C@@]12C | 9% | 10% | -6% | 1% | -19%[8.37 µM] | -14%
CC(OC(=O)Cc1c[nH]c2ccccc12)C(=O)NC1(C#N)CCCCC1 (centres undefined) | 1% | -25% | 11% | -15% | 20% | 3%
Cc1ccc(NC(=O)C2CCN(S(=O)(=O)c3c(C)noc3C)CC2)c(C)c1 | x | x | x | x | x | 6%
Cc1ccc(Nc2cc(C)c3c(O)cccc3n2)cc1C | -46% | 2.6µM* | 2.6µM* | -3% | u | -6%
C=C1SC(=Nc2c(C)cccc2Cl)N(C(=O)c2sc3ccccc3c2Cl)C12CCCCC2 | -42% | 1.9µM* | u | 0% | -5% | -3%
O=c1c2ccc(Cl)cc2nc2n1CC/C2=C\c1cccc(O)c1 | -14% | u | 13µM* | -3% | -11% | -3%
CCn1c(-c2cc(Br)cc(OC)c2O)nc2cc(S(=O)(=O)N(C)C)ccc21 | 4% | 12µM* | u | 57% | u | -8%
Cc1ccc(-n2ncc(C(=O)NCc3ccco3)c2C2CCN(C(=O)OC(C)(C)C)CC2)cc1 | x | x | x | x | x | 4%
COc1cccc2c1C(=O)c1c(O)c3c(c(O)c1C2=O)C[C@@](O)(C(=O)CO)C[C@@H]3O[C@H]1C[C@H](N)[C@H](O)[C@H](C)O1 | 200% | 0.093µM* | 0.15µM* | 22% | 0%[8.37 µM] | -2%
COc1ccc(C2C(C#N)=C3NC(=O)c4c(sc5c4CCCCC5)N3C3=C2C(=O)CC(C)(C)C3)cc1 (centres undefined) | -53% | u | u | 22% | u | u
Cn1c(SCC(=O)Nc2ccc(F)cc2)nnc1-c1cccnc1 | 32µM* | -29% | 6% | -1% | -5% | u
COc1ccc(Br)cc1CNC(=O)C1CCCN(c2nc3ccccc3o2)C1 (centres undefined) | -5% | 5.9µM* | 4% | 2% | 7% | 4%
CC(c1nccs1)N(C)C(=O)CCc1nnc(CCc2ccccc2)o1 (centres undefined) | 7% | 28% | 5% | 5% | 12% | 1%
CCC(=O)Nc1ccccc1-c1nc2ccccc2n(CC(=O)c2ccc(Cl)cc2)c1=O | x | x | x | x | x | 5%
CCOc1ccc(CNC(=O)c2cc3c(=O)oc4ccc(C)cc4c3s2)cc1 | x | x | x | x | x | 13%
COC(=O)c1ccc(NCc2c(O)ccc(O)c2Br)cc1Cl | x | x | x | u | 11µM* | x
COCCNS(=O)(=O)c1ccc2c(c1)oc(=O)c1cc(S(=O)(=O)NCCOC)ccc12 | 68% | 1.9µM* | u | x | 9% | u
SMILES | AmpC inh no detg | Pf growth 96h | Pf growth 48h | AMA1-RON2 inh | HCV inhibitor | AmpC detergent
CCOc1ccccc1/C=C/c1onc(C)c1S(=O)(=O)N1CCC(C(=O)N(CC)CC)CC1 | 158% | 12% | 10µM* | -6% | u | -1%
Cc1ccc(S(=O)(=O)NCC2CCC(C(=O)NCc3cccs3)CC2)cc1 (centres undefined) | -21% | 10µM* | -1% | 4% | -3% | -6%
CCOC(=O)c1noc2ncnc(N3CCN(c4cccc(C(F)(F)F)c4)CC3)c12 | x | x | x | x | x | 17%
CC1Cc2cc(S(=O)(=O)N3CCN(c4ccccc4F)CC3)ccc2N1C(=O)C1CC1 (centres undefined) | 22% | u | 8% | -3% | u | 1%
Cc1ccccc1Cn1c(=O)n(CCC(=O)NCc2ccco2)c(=O)c2sccc21 | x | x | x | x | x | 20%
Cc1ccc(O)c(C(=O)c2cnc3c(c2)CN(C)C(=O)N3)c1 | -14% | x | u | 1% | u | -2%
Cc1cccc(N2CCN(C(=O)NC(C)c3ccc(F)c(F)c3)CC2)c1C (centres undefined) | -20% | 12µM* | 12µM* | 5% | 10% | 5%
CCOC(=O)c1c(NC(=O)C2c3ccccc3Oc3ccccc32)sc(C(=O)N(CC)CC)c1C | 84% | 0.93µM* | 1.5µM* | -8% | 7.1µM* | -13%
CCCCCCSc1ccc(-c2nc3cc(C)ccn3c2NC2CCCCC2)cc1 | -13% | x | x | 15% | 6% | x
COc1ccc(OCCn2c(N)nc3ccccc32)cc1 | -28% | u | u | -13% | u | u
Cc1ccccc1-c1noc(-c2nnn(-c3ccccc3C)c2N)n1 | x | x | x | x | x | 16%
O=C(Nc1ccc(N2CCOCC2)c(S(=O)(=O)Nc2ccccc2Cl)c1)c1ccc(F)cc1 | u | x | x | -8% | 10µM* | x
COc1ccc2c(CNC3CCCCCC3)c(C(=O)O)n(Cc3ccccc3F)c2c1 | x | x | x | x | x | 18%
COC(=O)c1sc(-c2ccc(Cl)cc2)cc1NC(=O)COCC(=O)O | 34% | -8% | 2.1µM* | -1% | 21% | -2%
O=C1C2=C(C(=O)c3ccccc31)C1O[C@](CCCCN3C(=O)c4ccccc4C3=O)(Cc3ccccc31)O2 | u | u | u | x | x | -5%[22.9 µM]
Nc1ncnc(Nc2ccccc2)n1 | -12% | 17% | -2% | -2% | -5% | -10%
O=C(CCCn1c(=O)c2cccn2c2cccnc21)NCc1ccccc1Br | x | x | x | x | x | -6%
CCC(C)c1ccc(O)c(NC(=O)c2ncn[nH]2)c1 (centres undefined) | -31% | 3.3µM* | 10% | 15% | u | -11%
Cc1ccc(Cl)cc1NC(=O)N1CCC2(CC1)Oc1ccccc1C(=O)N2Cc1ccccc1F | x | x | x | x | x | -2%
